Screening results deposited in PubChem BioAssay by several laboratories.
ADAM17 inh = ADAM17 inhibitors, primary screen, biochemical, QFRET; inhibition, % at 6.95 µM; Disintegrin and metalloproteinase domain-containing protein 17 (Homo sapiens), P78536; recombinant ADAM17, EDANS/DABCYL FRET peptide cleavage; 370,000 tested, 0.83% active; AID 720648, 2013;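 active = inhibition above the mean of compounds lying between control limits plus 3 SD, set per campaign, cut at about 8.5% in these data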;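 note: 0% = DMSO-only wells as the low control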
proKLK7 act = proKLK7 zymogen activators, primary screen, biochemical, fluorescence intensity. 370,000 tested, 0.9% active. activation, % at 7 µM. Kallikrein-7 (Homo sapiens), P49862. purified proKLK7, EDANS-DABCYL substrate fluorescence; 100% is mature enzyme control, 0% vehicle;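 active = activation above the mean of all tested compounds plus 3 SD, computed per campaign excluding outliers beyond control limits, cut at about 13% in these data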
Ecoli rRNA inh = reduced GFP signal of wild-type E. coli, primary screen, bacterial rRNA inhibitor project, GFP/RFP fluorescence, OD600, single point; E. coli WT GFP vs humanized-ribosome RFP mutants, 24 h; active compounds read low; DMSO median 0, no signal -100; GFP signal change (wild-type ribosome), % (test concentration not listed); 350,000 tested, 1.6% active; AID 720706, 2013;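 active = significant combined selectivity score with lowered wild-type GFP, culture density cut under 30%, mutant RFP and density less affected; inactive = any of these conditions unmet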
FGF22 binding = binders of human FGF22 protein, primary screen, FGF22 synaptogenesis inhibitor project, biophysical, thermal shift, single point. Fibroblast growth factor 22 (Homo sapiens), Q9HCT0. recombinant FGF22 thermal shift, SYPRO orange fluorescence; percent of sucrose octasulfate shift, DMSO zero. activity (Tm shift, normalised), % at 9.99 µM. 340,000 tested, 1.5% active;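 active = mean Tm shift, scaled 0 neutral to 100 positive control, at about 1.3% or above, every replicate too, limit read from the data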
ADAM10 inh = human ADAM10 inhibitors, primary screen, biochemical, QFRET, HTS. Disintegrin and metalloproteinase domain-containing protein 10 (Homo sapiens), O14672. recombinant ADAM10, EDANS/DABCYL FRET peptide cleavage, 3 h. inhibition, % at 7 µM. 370,000 tested, 0.62% active. AID 720582, 2013;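 active = inhibition above a per-campaign cutoff equal to the mean of compounds falling between control-based bounds plus 3 SD, cut at about 20% in these data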;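 note: 0% = DMSO wells while the 100% control is not disclosed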
Target sequence (O14672 214-748 limits assumed): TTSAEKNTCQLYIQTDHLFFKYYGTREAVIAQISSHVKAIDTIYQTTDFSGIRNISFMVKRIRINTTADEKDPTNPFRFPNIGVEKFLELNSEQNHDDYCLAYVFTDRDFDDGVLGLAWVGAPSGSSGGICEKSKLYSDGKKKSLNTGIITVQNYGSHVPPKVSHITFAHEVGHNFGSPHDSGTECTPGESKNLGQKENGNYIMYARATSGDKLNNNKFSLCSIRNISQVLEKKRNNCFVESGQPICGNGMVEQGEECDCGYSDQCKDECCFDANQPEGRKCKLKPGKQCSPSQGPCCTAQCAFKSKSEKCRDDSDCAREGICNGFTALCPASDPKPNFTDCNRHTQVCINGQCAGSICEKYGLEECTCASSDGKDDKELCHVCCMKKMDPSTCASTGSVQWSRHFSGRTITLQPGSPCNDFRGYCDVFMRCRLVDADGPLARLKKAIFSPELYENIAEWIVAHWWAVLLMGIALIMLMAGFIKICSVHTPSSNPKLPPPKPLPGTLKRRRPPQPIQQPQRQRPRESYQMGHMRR
Active calls of the source: *. Most compounds without a hit are left out; they make up all but 3.8% or so of the library.

Results for CNCc1sccc1C ?
ADAM17 inh: 1.6; proKLK7 act: 0.4; Ecoli rRNA inh: 10.5; FGF22 binding: 43.3*; ADAM10 inh: 2.7

What do the screens show for `Cc1cccc(C(=O)NNC(=O)c2ccco2)c1`?
ADAM17 inh: -2.7; proKLK7 act: 0.0; Ecoli rRNA inh: 11.5; FGF22 binding: 43.0*; ADAM10 inh: -1.0

Results for CC1=C(C(=O)OC2CCCCCCC2)C(c2cccc(O)c2)NC(=O)N1 (stereo unspecified) ?
ADAM17 inh: 7.2; proKLK7 act: 0.7; Ecoli rRNA inh: -33.4*; FGF22 binding: 0.2; ADAM10 inh: 16.8

How did COc1ccc(/C=N/NC(=O)C(=O)NCc2cccnc2)cc1 do in these assays?
ADAM17 inh: -1.4; proKLK7 act: -0.6; Ecoli rRNA inh: 3.9; FGF22 binding: 44.2*; ADAM10 inh: 8.6

Results for CCOC(=O)C1=C(N)Oc2cc(O)ccc2C1c1ccc([N+](=O)[O-])cc1 (stereo unspecified) ?
ADAM17 inh: -2.4; proKLK7 act: 0.1; Ecoli rRNA inh: -44.5*; FGF22 binding: 0.0; ADAM10 inh: 7.1

Results for CC(=O)c1ccc(NC(=O)C(C)N(C)CC(=O)Nc2ccc(Cl)cc2)cc1 (stereo unspecified) ?
ADAM17 inh: -2.3; proKLK7 act: -0.1; FGF22 binding: 44.3*; ADAM10 inh: 1.7

What do the screens show for `COc1cccc(C#Cc2ccc3c(c2)[C@H]2[C@H](CCN2S(=O)(=O)c2cccc(OC)c2)[C@H](CO)N3)c1`?
Ecoli rRNA inh: 5.6

Results for C[C@@H]1CN([C@@H](C)CO)C(=O)c2cc(NC(=O)C3CCCCC3)ccc2O[C@@H](C)CCCCO[C@H]1CN(C)C(=O)NC1CCCCC1 ?
Ecoli rRNA inh: -1.2; FGF22 binding: 0.3

What do the screens show for `C[C@H](CO)N1C[C@H](C)[C@H](CN(C)Cc2cccc3c2OCCCO3)OCc2ccccc2-c2c(n(C)c3ccccc23)C1=O`?
Ecoli rRNA inh: -5.1; FGF22 binding: -0.1

How did Cc1cc(CN(C)C(=O)c2ccc(OC3CCN(Cc4ccccn4)CC3)cc2)on1 do in these assays?
ADAM17 inh: -1.1; proKLK7 act: -0.5; Ecoli rRNA inh: 8.9; FGF22 binding: -0.3; ADAM10 inh: -9.2

What do the screens show for `O=C(CSc1nnc(COc2ccc(Cl)cc2)n1Cc1ccco1)Nc1ccc(OCc2ccccc2)cc1`?
ADAM17 inh: 4.2; proKLK7 act: -0.1; ADAM10 inh: 6.9

Results for C[C@H]1CN([C@@H](C)CO)C(=O)c2cccc(NC(=O)Nc3ccc4c(c3)OCO4)c2O[C@H]1CN(C)C(=O)Nc1cccc2ccccc12 ?
Ecoli rRNA inh: -5.0; FGF22 binding: -0.8

How did Cc1ccc(O)c(NC(=O)c2noc3c2CCc2ccccc2-3)c1 do in these assays?
ADAM17 inh: 0.6; proKLK7 act: 0.2; Ecoli rRNA inh: 18.6; FGF22 binding: 43.0*; ADAM10 inh: 3.8

How did CC(C)NC(=O)N1CC2(C1)[C@@H](c1ccccc1)[C@@H](CO)N2CCC(F)(F)F do in these assays?
Ecoli rRNA inh: 0.5; FGF22 binding: -0.4

Results for O=C(Nc1ccc(Cl)cc1)N1C[C@H]2[C@@H](c3ccccc31)[C@H](CO)N2CC1CCCCC1 ?
Ecoli rRNA inh: -56.1; FGF22 binding: -0.2

Results for COCCNC(=O)C[C@@H]1CC[C@H]2[C@H](COc3ccc(NC(=O)c4cnccn4)cc3C(=O)N2C)O1 ?
Ecoli rRNA inh: 0.7; FGF22 binding: -0.3

Results for Cc1c(OC(C(=O)O)c2ccccc2)ccc2c(-c3ccccc3)cc(=O)oc12 (stereo unspecified) ?
ADAM17 inh: -25.6; proKLK7 act: 0.6; Ecoli rRNA inh: -24.8*; FGF22 binding: -0.5; ADAM10 inh: -75.9

How did Cn1nc(-c2ccccc2)cc1NC(=O)Nc1ccc(F)cc1 do in these assays?
ADAM17 inh: 0.1; proKLK7 act: -0.2; Ecoli rRNA inh: -39.6*; FGF22 binding: 0.1; ADAM10 inh: 5.2
